Results published in PubChem BioAssay AID1159580 (chemical genetic matrix, 2015).
The whole screen tested about 5,500 compounds, of which about 2,000 (36%) were called active. About 18% were inconclusive and are not listed. No stated cut-off is given here; in the data, active means normalized growth mostly below about 0.91 (no sharp cut-off); inconclusive means no clear call, values can overlap the other calls; inactive means mostly above about 0.92. This is one part of the list.

Assay: chemical genetic growth profiling, strain panel (AID 1159580);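 further: tested at 20 µM; growth read once vehicle control cultures reached saturation at 30 °C; 1 = growth at the plate median or of vehicle wells; lower values mean less growth of the strain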
Conditions: growth OD

Measured: normalized growth

CCNS(=O)(=O)c1cc(Cl)sc1Cl
inactive: S. cerevisiae deletion strains, locus YAL013W, strain DEP1, hits give low values 0.992 | S. cerevisiae deletion strains, locus YBR229C, strain ROT2, hits give low values 1.02 | S. cerevisiae deletion strains, locus YDL101C, strain DUN1, hits give low values 0.99 | S. cerevisiae deletion strains, locus YDL134C, strain PPH21, hits give low values 1.01 | S. cerevisiae deletion strains, locus YDR150W, strain NUM1, hits give low values 0.947 | S. cerevisiae deletion strains, locus YEL061C, strain CIN8, hits give low values 0.995 | S. cerevisiae deletion strains, locus YGR078C, strain PAC10, hits give low values 1 | S. cerevisiae deletion strains, locus YGR229C, strain SMI1, hits give low values 0.994 | S. cerevisiae deletion strains, locus YHR030C, strain SLT2, hits give low values 1.05 | S. cerevisiae deletion strains, locus YHR087W, strain rtc3, hits give low values 1 | S. cerevisiae deletion strains, locus YJR043C, strain POL32, hits give low values 1.01 | S. cerevisiae deletion strains, locus YJR075W, strain HOC1, hits give low values 1.01 | S. cerevisiae deletion strains, locus YKL190W, strain CNB1, hits give low values 1 | S. cerevisiae deletion strains, locus YLR039C, strain RIC1, hits give low values 0.989 | S. cerevisiae deletion strains, locus YLR058C, strain SHM2 (second series), hits give low values 1.04 | S. cerevisiae deletion strains, locus YLR085C, strain ARP6, hits give low values 0.983 | S. cerevisiae deletion strains, locus YLR262C, strain YPT6, hits give low values 0.985 | S. cerevisiae deletion strains, locus YML094W, strain GIM5, hits give low values 1.01 | S. cerevisiae deletion strains, locus YMR219W, strain ESC1, hits give low values 0.994 | S. cerevisiae deletion strains, locus YMR263W, strain SAP30, hits give low values 1.01 | S. cerevisiae deletion strains, locus YMR307W, strain GAS1, hits give low values 0.976 | S. cerevisiae deletion strains, locus YNL153C, strain GIM3, hits give low values 1.01 | S. cerevisiae deletion strains, locus YNL298W, strain CLA4 (second series), hits give low values 1.05 | S. cerevisiae deletion strains, locus YNL322C, strain KRE1, hits give low values 0.992 | S. cerevisiae deletion strains, locus YNR030W, strain Alg12, hits give low values 1.01 | S. cerevisiae deletion strains, locus YOL006C, strain TOP1, hits give low values 1.02 | S. cerevisiae deletion strains, locus YPL055C, strain LGE1, hits give low values 1.12 | S. cerevisiae deletion strains, locus YPL241C, strain CIN2, hits give low values 1.01 | S. cerevisiae deletion strains, locus YPR135W, strain CTF4, hits give low values 1.13 | S. cerevisiae strains, strain wild type, hits give low values 0.998
